Test results reported in PubChem BioAssay AID1956 (SRMLSC, 2009).
The campaign covered roughly 220,000 compounds. About 10 (0.005%) were called active. Cut-off read from the data, not from the text of the source: active = maximum fold increase above about 1.5; inconclusive = no clear call, values can overlap the other calls; inactive = below that; tested in PC3 cells. The list is a sample of the results.

Test: compounds boosting herpes simplex virus growth – fold increase, host cell viability (AID 1956)
Settings: HSV replication augmentation in cells; fold increase: measured here: primary screen fold increase 10 uM, at 10 µM, stronger effect = higher value; maximum fold increase: at 0.098 µM, stronger effect = higher value; viability: measured here: host cell viability series, at 25 µM, stronger effect = lower value

SMILES	fold increase	outcome	maximum fold increase	viability [%]
COc1ccc(C#Cc2c(-c3ccc(OC)cc3)oc3ccc(-c4ccc5c(c4)OCO5)cc23)cc1	0.99	inactive	–	–
Cc1nc(-c2ccccc2)sc1C1(C)CC(c2cccnc2)=NO1 (configuration not stated)	0.85	inactive	–	–
COC(=O)c1sccc1NN1C(=O)c2ccccc2C1=O	1.18	inactive	–	–
COCCN1C2=C(COC(C)(C)C2)C(=S)NC1c1ccccc1 (configuration not stated)	0.95	inactive	–	–
O=C1N[C@@H](Cc2ccccc2)C(=O)N2[C@@H]3N(S(=O)(=O)c4ccc(F)cc4)c4ccccc4[C@]3(Br)C[C@@H]12	0.86	inactive	–	–
CCOC(=O)C[C@H]1c2ccc(C(F)(F)F)cc2S(=O)(=O)N1c1ccccc1	0.88	inactive	–	–
Cc1ccc(S(=O)(=O)N(C)C)cc1NC(=O)c1n[nH]c(=O)c2ccccc12	0.73	inactive	–	–
O=C(NCc1ccccc1)c1ccc(S(=O)(=O)Nc2cccc(C(F)(F)F)c2)cc1	0.83	inactive	–	–
O=C1CC(Cc2ccc(Cl)cc2)C(=O)N1c1cc(Cl)ccn1 (configuration not stated)	1.23	inactive	–	–
O=C(O)C(F)(F)C(NCc1ccccc1)c1ccccc1 (configuration not stated)	0.84	inactive	–	–
CCN(CC)CCNCC(=O)Nc1ccc(Oc2ccccc2)cc1	0.94	inactive	–	–
NS(=O)(=O)c1ccc(NC2=CC(c3ccc(F)cc3)N(c3ccc(S(N)(=O)=O)cc3)C2=O)cc1 (configuration not stated)	1.05	inactive	–	–
CC(C)(C)c1ccc(/C=C2\Oc3c(ccc(O)c3CN3CCN(CCO)CC3)C2=O)cc1	1.25	inactive	–	–
COc1ccc(CNC(=O)C2CC(c3ccc(C(F)(F)F)cc3)=NO2)cc1 (configuration not stated)	0.93	inactive	–	–
CCN(CC)c1ccc(NC(=O)C2CCC(CNc3c(N4CCCC4)c(=O)c3=O)CC2)c(C)c1 (configuration not stated)	1	inactive	–	–
COc1ccc(CCN2C(=O)N(c3ccc(OC)cc3)C(=O)C2CC(=O)Nc2ccc(OC)cc2)cc1 (configuration not stated)	0.88	inactive	–	–
COC(=O)c1ccc(C(NC(=O)OCc2ccccc2)/C(F)=C/[C@@H](C)C(=O)O)cc1 (some centres not stated)	0.86	inactive	–	–
COC(=O)c1c(C)cc(O)c(C)c1O	0.79	inactive	–	–
O=C1CC2(CCCC2)Oc2ccc(Cl)cc21	0.69	inactive	–	–
CC(C)Oc1ccc(CCC(=O)NNC(=S)NCc2ccccc2)cc1	1.13	inactive	–	–
CC(=O)N[C@H]1[C@H]([C@H](O)[C@H](O)CO)OC(C(=O)O)=C[C@@H]1O	0.87	inactive	–	–
CC(CO)(CO)NC(=O)c1ccc(=O)[nH]n1	0.94	inactive	–	–

SMILES	fold increase	outcome	maximum fold increase	viability [%]
COC(C[C@@H](O)C[C@H](O)[C@H](C)OCc1ccccc1)OC	0.91	inactive	–	–
COC(C[C@@H]1O[C@@H]1C(=O)[C@@H](C)OCc1ccccc1)OC	0.81	inactive	–	–
COc1ccc(NC(=O)CSc2ncnc3[nH]ncc23)cc1	1.02	inactive	–	–
CCOC(=O)c1ccc(NC(=O)c2c(NCc3ccccc3)[nH]c(=O)[nH]c2=O)cc1	0.87	inactive	–	–
O=C(NC(=O)N1CCSCC1)c1c(Cl)cccc1Cl	1	inactive	–	–
CNC(C)C#Cc1ccc2sc3cc(OC)c(OC)cc3c(=O)c2c1 (configuration not stated)	0.67	inactive	–	–
O=C(O)/C=C/c1ccc2c(c1)OCCO2	0.95	inactive	–	–
C[C@H](NC(=O)c1nc[nH]c1C(=O)N[C@@H](C)C(=O)OC(C)(C)C)C(=O)OC(C)(C)C	0.88	inactive	–	–
CNC(=S)NNC(=O)c1ccc(N(C)C)cc1	1.02	inactive	–	–
COc1ccc(CNC(=O)[C@@H]2CC=C[C@@H]3CCN(C4CC4)C(=O)[C@@H]32)cc1	0.88	inactive	–	–
CN=C1C=C/C(=N/N=c2\ccn(O)cc2C)C=C1C	1.05	inactive	–	–
Cc1ccccc1Nc1c(-c2ccccc2)nc2ncccn12	1.06	inactive	–	–
O=C1CCCC(O)=C1N=Nc1ccc(S(=O)(=O)N2CCOCC2)cc1	0.97	inactive	–	–
COC(C[C@@H]1O[C@@H]1C(=O)[C@H](C)OCc1ccccc1)OC	0.81	inactive	–	–
O=c1[nH]c(CSc2ccccc2)nc2c1oc1ccccc12	1.16	inactive	–	–
CCOC(=O)C1=NN(c2ccc(Cl)cc2)/C(=C/C2=NCCc3cc(OC)c(OC)cc32)S1	1.18	inactive	–	–
CCn1c2ccccc2c2cc(NC(=O)Nc3ccc([N+](=O)[O-])cc3C)ccc21	0.73	inactive	–	–
Cc1ccc(NC(=O)c2nc[nH]c2C(=O)N[C@@H](CCCCNC(=O)OC(C)(C)C)C(=O)OC(C)(C)C)cc1	0.74	inactive	–	–
C/C=C/C(=O)Nc1ccc(N2CCN(c3ccc(C(F)(F)F)cn3)CC2)nc1	0.88	inactive	–	–
CCC(=O)Nc1cccc(C2=NOC3(C2)C[C@@H](C(N)=O)N(C(=O)c2cc([N+](=O)[O-])cc([N+](=O)[O-])c2C)C3)c1 (some centres not stated)	1.3	inactive	–	–
CCCC[C@@H]1CN=C(N)N1CCCC	1.05	inactive	–	–
COC(C/C=C/C(=O)[C@@H](C)OCc1ccccc1)OC	0.77	inactive	–	–

SMILES	fold increase	outcome	maximum fold increase	viability [%]
Cn1ccnc1-c1nnn(-c2ccc(F)cc2)n1	1.06	inactive	–	–
CCOC(=O)c1cccc(NC(=O)c2ccc(F)cc2F)c1	0.77	inactive	–	–
O=C(N/N=C/c1ccccn1)c1cccnc1	1.05	inactive	–	–
COC(=O)C1=C[C@@H](C(=O)OC)[C@@H]2C3=C(C(=O)[C@]2(C)NC(=O)c2ccccc2)[C@H](C)n2c(=O)n(C)c(=O)n2[C@@H]3C1	0.77	inactive	–	–
C#CCOCCOCCOCCNc1nc(N2CCN(C(=O)C([C@@H](C)CC)n3cc(C(N)COC(=O)C(F)(F)F)nn3)CC2)nc(N2CCN(C(=O)[C@H](CCCCN)n3cc(C(N)CC(C)C)nn3)CC2)n1 (some centres not stated)	0.79	inactive	–	–
C=C(C)COc1ccc(-c2nc(N)ncc2-c2ccccc2OC)c(O)c1	0.94	inactive	–	–
COCCN(C(=S)Nc1cccc(Cl)c1C)C(C)c1ccco1 (configuration not stated)	1.01	inactive	–	–
Cc1cccc(Nc2nc(NCCO)nc(N3CCCC3)n2)c1	0.73	inactive	–	–
Cc1nnc(Nc2ccccc2F)s1	0.86	inactive	–	–
CC1(C)C2CC[C@]3(C)C(CC=C4[C@@H]5C[C@@](C)(CO)CC[C@]5(C(=O)O)CC[C@]43C)[C@@]2(C)CC[C@@H]1O (some centres not stated)	1.01	inactive	–	–
C=C(C)CNC(=S)Nc1ccc(S(=O)(=O)Nc2cnc3ccccc3n2)cc1	0.94	inactive	–	–
CCOC(=O)c1nnn2c1nc(N1CCN(c3ccccc3)CC1)c1ccccc12	1.01	inactive	–	–
CC1=C(N2CCN(c3ncccn3)CC2)CCC1=O	1.12	inactive	–	–
N#CCc1c(C#N)c(N)nc(N2CCCC2)c1C#N	0.85	inactive	–	–
COc1ccc(-c2nc3c(s2)CCc2onc(-c4ccc(Br)cc4)c2-3)cc1	0.69	inactive	–	–
C=CCSC(CC)(CC)C(N)=O	1.35	–	1.19 (inactive)	104
COCOc1cc(O)c(C(=O)/C=C/c2ccc(OCOC)c(OCOC)c2)c(OCOC)c1	0.92	inactive	–	–
O=C(NC1CCN(Cc2ccccc2)CC1)c1ccc(Oc2cc(Cl)cc(Cl)c2)o1	0.88	inactive	–	–
CN(C)/C=C(/C(=O)c1ccc(Cl)c(Cl)c1)c1nnnn1-c1ccccc1	1.22	inactive	–	–
COc1ccc2nc(NC(=O)NC3CCCCC3)sc2c1	0.94	inactive	–	–
C=CCOC(=O)C1=C[C@H](c2ccc(Br)cc2)C[C@H](OCCCCO)O1	0.91	inactive	–	–
O=C(CCl)Nc1ccc(Sc2ccc(NC(=O)CCl)cc2)cc1	0.77	inactive	–	–

SMILES	fold increase	outcome	maximum fold increase	viability [%]
CC(C)c1ccc(NC(=S)NC2CC3C=CC2C3)cc1 (configuration not stated)	0.94	inactive	–	–
CCCNc1c(N)c(=O)c1=O	0.92	inactive	–	–
CCCc1ccc(C(=O)[C@@H]2[C@@H](C(C)=O)N3c4ccc(F)cc4C=C[C@@H]3[C@@]23C(=O)Nc2ccccc23)cc1	1	inactive	–	–
Nc1c(N(CCO)C(=O)C2CCCCC2)c(=O)[nH]c(=O)n1Cc1ccccc1	0.95	inactive	–	–
CC1CC(=O)Nc2ccccc2N1S(=O)(=O)c1cccs1 (configuration not stated)	1.03	inactive	–	–
C=C1CCN([C@@H](Cc2ccccc2)C(=O)N2CCOCC2)S(=O)(=O)c2ccccc21	0.89	inactive	–	–
CC1CC(NC(=O)/C(C#N)=C/c2ccc[nH]2)CC(C)(C)C1 (configuration not stated)	0.99	inactive	–	–
Cc1nn2c(NCCN(C)C)c3c(nc2c1-c1ccccc1)CCC3	0.77	inactive	–	–
COc1ccccc1C1=CC(=O)CCC1	0.81	inactive	–	–
COCCCn1c(-c2cccs2)nc2nc3ccccc3nc21	0.9	inactive	–	–
O=C(CCNc1n[nH]c(=O)[nH]c1=O)N/N=C\c1ccc(Br)cc1	1	inactive	–	–
CC1(C)CC(CNCCC(c2ccc(F)cc2)c2ccco2)CCO1 (configuration not stated)	0.96	inactive	–	–
COc1ccc(CCn2c(NN=C3CCCC3)nc3c2c(=O)[nH]c(=O)n3C)cc1	0.93	inactive	–	–
CSC1=NC2(C)CCCCC2C12C=CC(=O)C=C2 (configuration not stated)	0.88	inactive	–	–
CCOC(=O)c1ccccc1NC(=O)c1c(N)n(C)c(=O)[nH]c1=O	0.6	inactive	–	–
Cc1ccc(-c2csc(NCCc3nc4cc(Cl)c(Cl)cc4n3CCOCCO)n2)cc1	0.88	inactive	–	–
CN(C)S(=O)(=O)c1ccc(NC(=O)COC(=O)Cn2[nH]c(=O)c3ccccc3c2=O)cc1	0.93	inactive	–	–
Nc1nc(Nc2ccccc2)nc(NCCO)c1[N+](=O)[O-]	0.82	inactive	–	–
C=CCSc1nnc2c(n1)-c1cccc3cccc-2c13	0.7	inactive	–	–
O=C1N[C@H](Cc2ccccc2)C(=O)N[C@H]1Cc1cn(S(=O)(=O)c2ccccc2)c2ccccc12	0.74	inactive	–	–
O=C(COc1ccccc1[N+](=O)[O-])N/N=C/c1ccc[nH]1	1	inactive	–	–
Cc1ccc(N2C(=O)CC(Nc3cccc4ccccc34)C2=O)cc1 (configuration not stated)	0.96	inactive	–	–
